Compound activity deposited in PubChem BioAssay by National Center for Advancing Translational Sciences (NCATS).
A selection: hits, their analogues and other compounds. The true share with any hit is near 4.6%.
D1 potentiator: human D1 dopamine receptor positive modulation; HEK293 TREx D1 cells, calcium flux, dopamine EC20 potentiation; AID 504651; potentiation, % at 10 µM; hit rate 0.036% among 360,000; in the data active = potentiation above about 30%; also: 0% is about no effect
TRHR enhancer: allosteric enhancers of human TRH receptor. P34981. TRHR cells, fluo-8 calcium fluorescence, EC20 TRH enhancement. enhancement, % at 2 µM. hit rate 0.66% among 360,000. AID 493056; in the data active = enhancement above about 30%; also: 0% is about no effect
Target sequence (P34981 whole entry, looked up): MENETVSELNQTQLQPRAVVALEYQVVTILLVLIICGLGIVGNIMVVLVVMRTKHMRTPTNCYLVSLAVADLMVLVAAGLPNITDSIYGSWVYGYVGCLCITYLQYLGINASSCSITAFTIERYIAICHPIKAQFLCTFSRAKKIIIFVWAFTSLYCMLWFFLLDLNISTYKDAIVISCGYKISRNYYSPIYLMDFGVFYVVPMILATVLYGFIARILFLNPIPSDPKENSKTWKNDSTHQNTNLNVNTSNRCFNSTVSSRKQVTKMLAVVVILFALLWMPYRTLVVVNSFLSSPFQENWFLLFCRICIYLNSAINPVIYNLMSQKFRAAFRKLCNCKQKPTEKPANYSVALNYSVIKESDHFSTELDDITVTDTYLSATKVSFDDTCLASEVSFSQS
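TRHR-expressing cells loaded with fluo-8 calcium dye were read kinetically (ex 480/em 530) during compound addition, then stimulated with an EC20 of TRH (10 nM final). Enhancement of the Gq-mediated intracellular calcium response was scored.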
D1 ag: activates the human D1 dopamine receptor | P21728 | HEK293 T-REx D1 cells, calcium flux, agonist mode | activation, % at 2 µM | hit rate 1% among 360,000 | AID 504660; also: 0% is about no effect
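Inducible HEK293 T-REx D1 cells, force-coupled to calcium signalling, were plated at 4000 cells/well with tetracycline and held overnight at 30 C. After no-wash calcium dye loading, compound-evoked calcium rise over 180 s flagged agonists.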
TRHR agonist: activates the human TRH receptor. hit rate 0.18% among 360,000. activation, % at 2 µM. TRHR cells, calcium flux fluo-8, FDSS agonist mode. AID 493084; also: 0% is about no effect
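In this calcium-flux screen, cells bearing human TRHR are dye-loaded with fluo-8, baselined for 10 cycles, then exposed to library compounds; positive kinetic calcium responses during the agonist phase mark hits, with TRH as control.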
D1 antagonist: human D1 dopamine receptor antagonism. P21728. AID 504652. HEK293 TREx D1 cells, calcium flux, dopamine EC80; stronger effect = lower value. activity change, negative = inhibition, % at 10 µM. hit rate 3.2% among 360,000; in the data active = activity change below about -30%; also: % is scaled to controls: 0 for no effect and ±100 for the full control effect
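Compound effects on dopamine-evoked calcium signalling were measured in tetracycline-induced HEK293 Trex D1 cells. Dopamine at EC80 followed a 180 s compound pre-read, and fluorescence was tracked kinetically for 180 s more.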
Active calls of the source: *; . = not tested or not shown; ! = not active in a repeat. Rule as the data show it, unless noted: active = activation above about 30%; inactive = the rest.

SMILES	D1 potentiator	TRHR enhancer	D1 ag	TRHR agonist	D1 antagonist
CS(=O)(=O)N1CCC(C(=O)Nc2cc(Cl)ccc2Cl)CC1	1	4	1	-1	2
COc1ccc(CCC(=O)NCc2nc3cccnc3n2Cc2ccccc2)cc1	-3	0	0	0	5
Cc1ccc(C(=O)NC(=S)Nc2ccc(CN3CCCCC3)cc2)c(C)c1	-11	-5	12	0	-42*
O=S(=O)(c1ccc(F)cc1)N(CC(O)Cn1c2ccccc2c2ccccc21)c1ccccc1 (stereo not drawn)	6	0	4	1	17
COc1ccc2c(c1)CC(C(=O)NCCN1CCN(c3ccccc3F)CC1)CO2 (stereo not drawn)	-5	8	1	0	-40*
COC(=O)c1cc2oc3ccccc3c2n1Cc1c(C)cc(C)cc1C	-8	-1	1	0	14
O=C(COC(=O)/C=C/c1cccc([N+](=O)[O-])c1)Nc1ccc(Cl)cn1	-6	-1	4	0	-49*
O=c1[nH]c(SCc2ccc(Cl)cc2)nc2c1CCC2	2	-6	1	0	4
O=C(Nc1ccc(-c2csc(Nc3ccccc3)n2)cc1)c1cccc(C(F)(F)F)c1	-5	1	3	0	-47*
Cc1ccc(NC(=O)NC(=O)CN2C(=O)NC3(CCCCCCC3)C2=O)c(C)c1	0	-3	0	0	-12
Cc1nn(-c2ccccc2)c(C)c1/C=C/C(=O)OCC(=O)Nc1ccc(S(N)(=O)=O)cc1	.	4	8	0	-32*
COc1ccc(C(=O)c2cn(CC(=O)Nc3ccc4c(c3)OCO4)c3ccc(OC)cc3c2=O)cc1	0	-2	1	0	8
CCCCNc1nc2c(S(=O)(=O)c3ccc(C)cc3)nnn2c2ccsc12	0	2	3	1	0
CCOc1ccc(C(=O)Nc2c(C(=O)Nc3ccccc3OC)oc3ccccc23)cc1OCC	-1	5	0	-2	8
Cc1ccc(Cl)cc1NC(=O)C1C2CCC(O2)C1C(=O)O (stereo not drawn)	-1	-2	-1	0	-35*
COc1ccc(OCC(=O)Nc2nnc3n2CCS3)cc1	-2	3	1	0	25
O=C1COc2ccc(C(=O)COC(=O)CCSc3ccccc3)cc2N1	-3	-9	11	-1	-31*
CCOC(=O)/C(=C/c1ccc(N2CCC(c3ccccc3)=N2)cc1)C(C)=O	-6	-1	105*	46*	-23
Cc1ccc(C(=O)N2CC=C(c3ccccc3)CC2)o1	-2	-3	0	0	-6
COc1ccc(CCNC(=O)CN2C(=O)COc3ccc(S(=O)(=O)N4CCOCC4)cc32)cc1OC	-2	-1	2	0	-52*
Cc1ccsc1/C=N/NC(=O)c1nnn(-c2nonc2N)c1-c1ccc2c(c1)OCO2	0	5	5	0	0
Cc1cc(Cl)ccc1NC(=O)c1cc2ccccn2n1	-3	-4	0	0	-21
Cc1c(CC(=O)NCCc2ccccc2F)c(=O)oc2c(C)c3occ(C(C)(C)C)c3cc12	-1	12	0	0	10
O=C(/C=C/c1ccc2c(c1)OCO2)N1CCN(c2ccc(Cl)cc2)CC1	7	-7	3	0	0
COc1cccc(COC(=O)C2CCN(S(=O)(=O)c3ccc(C)cc3C)CC2)c1OC	-18	-4	18	1	-44*
SMILES	D1 potentiator	TRHR enhancer	D1 ag	TRHR agonist	D1 antagonist
Cc1ccccc1OCCCCn1c(CCNC(=O)C(C)(C)C)nc2ccccc21	1	-7	5	0	-14
CC1C(=O)N2CCCc3cc(S(=O)(=O)Nc4ccccc4C(N)=O)cc1c32 (stereo not drawn)	-4	32*	2	0	-5
O=C(CCCn1cncn1)N1CCCC(N2CCN(c3ccc(F)cc3)CC2)C1 (stereo not drawn)	0	-4	1	-1	-10
O/N=C/c1ccc(OCc2ccccc2)c(Br)c1	1	3	2	-1	-33*
Cc1ccc(CNS(=O)(=O)c2ccc(-c3cnc(C4CC4)o3)cc2)cc1	-5	4	9	0	-27
Nc1ccc(C(=O)N2CCN(S(=O)(=O)c3ccc(Br)cc3)CC2)cc1[N+](=O)[O-]	-4	2	5	0	-49*
Cc1nc(-c2cccnc2)sc1CCNS(=O)(=O)c1ccc(F)cc1	-4	0	2	0	-9
COc1cccc(Cc2nc3ccccc3nc2SCC(=O)NCCc2ccccc2)c1	-4	-3	16	1	4
CCN(CC)c1ccc(/C=C2/SC(=O)N(C(C)C)C2=O)o1	-2	-4	59*	17	19
CCOC(=O)c1c(NC(=O)c2ccco2)sc2c1CCCCC2	-1	1	3	1	5
COc1ccccc1N1CCN(CC(O)COCc2cccs2)CC1 (stereo not drawn)	1	-4	7	0	-37*
COc1ccc(C(CCNCc2ccc(N(C)C)cc2)c2ccccc2OC)cc1 (stereo not drawn)	-10	2	6	0	11
CCOC(=O)/C(=C\C=C1/Sc2cc(OCC)c(OCC)cc2N1CC)C(C)=O	2	19	329*	160*	-43*
COc1ccccc1C(=O)Nc1c(C(=O)N(CCN(C)C)Cc2ccco2)oc2ccccc12	-14	0	46*!	2	-38*!
CCOC(=O)c1ccc(NC(=O)Cn2nc(C)c3ccccc3c2=O)cc1	40*	30*	0	0	-10
CS(=O)(=O)N(Cc1ccccc1)c1ccc(C(=O)Nc2ccc(Cl)cc2)cc1	-2	-3	7	2	7
O=S(=O)(NCc1ccccc1Cl)c1ccc(-n2cnnn2)cc1	3	9	2	0	-8
COc1ccc(OC)c(NC2=NC3(CCCC3)N=C(N)N2)c1	-23	-6	6	0	-57*
Cc1cc(C)cc(NC(c2cccc(Cl)c2)c2nnc(-c3ccccc3)o2)c1 (stereo not drawn)	-4	-4	0	-1	0
CCN1CCN(c2c(S(=O)(=O)c3ccc(C)c(C)c3)cnc3cc(OC)c(OC)cc23)CC1	-8	4	0	0	-66*
Cc1cc(Nc2ccc(C)c(Cl)c2)n2nc(Cc3ccccc3)nc2n1	-4	10	14	0	-6
COc1ccc(CNC(=O)C2CCN(S(=O)(=O)c3ccc4c(ccn4C)c3)CC2)cc1	-3	0	4	-1	-35*
